From ChEMBL document CHEMBL2218924, “A broad activity screen in support of a chemogenomic map for kinase signalling research and drug discovery” (Biochem J, 2013)

Tests used:
[1] = biological target: RAC-alpha serine/threonine-protein kinase (Homo sapiens) (UniProt P31749); details: at 1 µM
[2] = biological target: RAC-alpha serine/threonine-protein kinase (Homo sapiens) (UniProt P31749); details: at 10 µM

Chain of RAC-alpha serine/threonine-protein kinase (Homo sapiens) (P31749 whole entry): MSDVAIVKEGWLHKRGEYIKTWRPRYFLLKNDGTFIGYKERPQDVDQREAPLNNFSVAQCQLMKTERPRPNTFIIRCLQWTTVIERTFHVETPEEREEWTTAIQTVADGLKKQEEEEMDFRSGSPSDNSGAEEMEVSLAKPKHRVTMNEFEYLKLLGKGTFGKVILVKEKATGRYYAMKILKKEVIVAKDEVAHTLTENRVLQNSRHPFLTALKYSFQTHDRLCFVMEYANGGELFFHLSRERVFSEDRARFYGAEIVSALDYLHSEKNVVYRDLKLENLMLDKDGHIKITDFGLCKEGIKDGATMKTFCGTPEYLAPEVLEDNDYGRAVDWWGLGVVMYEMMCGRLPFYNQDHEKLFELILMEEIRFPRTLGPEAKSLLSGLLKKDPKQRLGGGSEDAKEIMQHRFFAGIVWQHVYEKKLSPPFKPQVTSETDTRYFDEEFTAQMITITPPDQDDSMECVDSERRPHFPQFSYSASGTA

SMILES | residual activity [1] | residual activity [2]
COc1ccc(OC)c2c(=S)c3ccccc3[nH]c12 | 109% | 104%
CCCCc1c(-c2ccc(OC)cc2)[nH]c2nccnc12 | 118% | 106%
CCC(=O)Nc1ccc2ncnc(Nc3cccc(Br)c3)c2c1 | 99% | 106%
COc1cc2nccc(Oc3ccc(NC(=O)Nc4cc(C)on4)c(Cl)c3)c2cc1OC | 97% | 101%
NC(=O)c1ccc2[nH]c(-c3ccc(Oc4ccc(Cl)cc4)cc3)nc2c1 | 109% | 112%
Cc1nc2cc3nc(-c4cccs4)cnc3cc2n1C | 100% | 105%
O=C1Nc2ccccc2/C1=C1/Nc2ccccc2/C1=N\OCCC(O)CO (stereo unspecified) | 113% | 101%
O=C(Nc1cccc(Nc2nccc(Nc3cccc(C(F)(F)F)c3)n2)c1)C1CC1 | 103% | 104%
CC(C)n1cnc2/c(=N/c3cccc(Cl)c3)nc(NCCO)[nH]c21 | 111% | 109%
O=C(Nc1cccc(Nc2cc(Nc3cccc(C(F)(F)F)c3)ncn2)c1)C1CC1 | 96% | 99%
Nc1ccc2ncnc(NCCc3ccc(Oc4ccccc4)cc3)c2c1 | 110% | 108%
COc1cccc(-c2cc(=O)c3ccccc3o2)c1N | 106% | 109%
O=C1NC(=O)c2c1c1c3ccccc3[nH]c1c1[nH]c3cc(Br)ccc3c21 | 103% | 106%
Oc1ccc(Nc2nc(-c3ccc(Cl)cc3)cs2)cc1 | 124% | 94%
Oc1c2ccccc2c2c3c(cccc13)N=N2 | – | 110%
CN(C)CCCn1cc(C2=C(c3c[nH]c4ccccc34)C(=O)NC2=O)c2ccccc21 | 103% | 104%
Cn1nc2c3c(cccc31)C(=O)c1ccccc1-2 | 111% | 108%
COc1ccc(Cl)cc1NC(=O)Nc1cc(C)nc2ccccc12 | 95% | 94%
N#C/C(=C\c1ccc(O)c(O)c1)C(=O)NCc1ccccc1 | 103% | 120%

SMILES | residual activity [1] | residual activity [2]
CC(=O)c1ccc(N2CCOCC2)cc1O | 101% | 111%
NC(=O)Nc1sc(-c2ccc(F)cc2)cc1C(N)=O | 114% | 109%
Nc1ncnc2c1cnn2-c1ccccc1 | 96% | 96%
O=C(c1ccccc1)c1ccc(N2CCOCC2)cc1O | 96% | 98%
CNc1cc2c(Nc3cccc(Br)c3)ncnc2cn1 | 98% | 98%
Cn1cc(/C=C2\C(=O)Nc3ccc(S(N)(=O)=O)cc32)c2ccccc21 | 96% | 101%
CCOc1cc2ncnc(Nc3cccc(Br)c3)c2cc1OCC | 101% | 109%
NCCNc1ncc(C(N)=O)c(Nc2cccc(C(F)(F)F)c2)n1 | – | 112%
COc1cc2ncnc(N3CCN(C(=O)Nc4ccc(Oc5ccccc5)cc4)CC3)c2cc1OC | 106% | 107%
CO[C@H]1C[C@@H]2CC[C@@H](C)[C@@](O)(O2)C(=O)C(=O)N2CCCC[C@H]2C(=O)O[C@H]([C@H](C)C[C@@H]2CC[C@@H](O)[C@H](OC)C2)CC(=O)[C@H](C)/C=C(\C)[C@@H](O)[C@@H](OC)C(=O)[C@H](C)C[C@H](C)/C=C/C=C/C=C/1C | 105% | 98%
CN(C)c1ccc(/C=C2\C(=O)Nc3ccccc32)cc1 | 112% | 121%
O=S(=O)(NCCNC/C=C/c1ccc(Br)cc1)c1cccc2cnccc12 | – | 22%
Cn1cnc2cc3c(Nc4cccc(Br)c4)ncnc3cc21 | 95% | 109%
c1ccc(-c2cnc(Nc3ccc(OCCN4CCCC4)cc3)s2)cc1 | 102% | 115%
CC(C)(C)c1nc2c3ccc(F)cc3c3c(=O)[nH]ccc3c2[nH]1 | 98% | 104%
CC(=O)O/N=C1\C(=C2\C(=O)Nc3cc(Br)ccc32)Nc2ccccc21 | 115% | 109%
CC(C)n1cnc2c(NCc3ccccc3)nc(NCCCO)nc21 | 107% | 110%
Cc1cc(Nc2nc(-c3ccccc3)nc3ccccc23)n[nH]1 | 113% | 101%
